Where “and” joins values, the source holds several entries; their conditions need not be identical. Identical values can stand only once. About 79,000 compounds went through this panel and 15% of them were active in at least one assay; those are over-represented in the sample as a whole. Calls of active or inactive are those of the source. Cut-off read from the data, not from the text of the source: active = growth inhibition above about 70%; inactive = the rest.
Tests used:
[1] = NCI Yeast Anticancer Drug Screen. Data for the rad50 strain (AID 155);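 note: 0% = growth of vehicle-only cultures of the same strain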; details: S. cerevisiae rad50 strain growth inhibition, hits give high values; at 50.0 µM unless noted
Summary of the method: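 Genetically altered yeast (DNA repair pathway); compound treatment; growth inhibition vs vehicle ctrl.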

[2] = NCI Yeast Anticancer Drug Screen. Data for the mec2-1 strain (AID 157); details: S. cerevisiae mec2-1 strain, hits give high values; at 50.0 µM unless noted
Summary of the method: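 Mutant yeast (mec2-1) grown with compound; growth inhibition relative to vehicle control reported.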

[3] = NCI Yeast Anticancer Drug Screen. Data for the sgs1 mgt1 strain (AID 161);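 note: 0% = growth of cultures given vehicle only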; details: S. cerevisiae sgs1 mgt1 strain, hits give high values; at 50.0 µM unless noted
Summary of the method: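 Yeast cells carrying a defined DNA-repair defect were exposed to test compounds. Growth inhibition was measured relative to vehicle-treated controls.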

[4] = NCI Yeast Anticancer Drug Screen. Data for the cln2 rad14 strain (AID 165);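 note: 0% = growth equal to vehicle treated cultures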; details: S. cerevisiae cln2 rad14 strain, hits give high values; at 50.0 µM unless noted
Summary of the method: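 Readout is yeast growth inhibition versus vehicle-treated controls, using a strain with cln2 and rad14 alterations exposed to compound.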

[5] = NCI Yeast Anticancer Drug Screen. Data for the bub3 strain (AID 167); details: S. cerevisiae bub3 mutant strain, hits give high values; at 50.0 µM unless noted
Summary of the method: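 Yeast carrying a defined mutation is treated with each compound, and growth is compared with that of vehicle-exposed cells to give inhibition.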

[6] = NCI Yeast Anticancer Drug Screen. Data for the mlh1 rad18 strain (AID 175); details: S. cerevisiae mlh1 rad18 strain growth inhibition, hits give high values; at 50.0 µM unless noted
Summary of the method: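 Genetically defined yeast (DNA repair-deficient) exposed to compounds; growth inhibition determined relative to vehicle.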

Measured: growth inhibition

CC1=C(C(=O)Nc2cc(=O)n(C)c(=O)n2C)C(c2cccc([N+](=O)[O-])c2)C(C(=O)Nc2cc(=O)n(C)c(=O)n2C)=C(C)N1
inactive: [1] 8.7% | [2] 32.1% | [3] 24.9% | [4] 21.9% | [5] 24.4% | [6] 41.8%

O=C(O)c1cccc(C(=O)O)c1Sc1ccccc1
inactive: [1] 1.9% | [2] 1.9% | [3] 5.75% | [4] 11.3% | [5] -0.1% | [6] 12.1%

CCc1nnc2c(C)c(C)nc(C)n12
inactive: [1] 21.2% | [2] 1.55% | [3] -16% | [4] -16.1% | [5] 17.2% | [6] 1.6%

OCCCCC1CCCc2ccccc21 (centres undefined)
inactive: [1] 17.3% | [2] 16.1% | [3] 3.15% | [4] -4.55% | [5] -1.85% | [6] -3.45%

c1cnc2c(c1)Oc1nc3ccccc3nc1S2
inactive: [1] 2.25% | [2] 6% | [3] 3.9% | [4] 35.9% | [5] 8.9% | [6] 23.1%

CCNC(=O)c1ccc(C(C)C)cc1
inactive: [1] 8.4% | [2] -7.2% | [3] 14.2% | [4] 4.75% | [5] 2.15% | [6] 5.75%

CN(C)C(=O)OC(Cn1cncn1)(Cn1cncn1)c1ccc(Cl)cc1Cl
inactive: [1] -29.8% | [2] 13% | [3] 7.5% | [4] -10.8% | [5] 5.1% | [6] -16.8%

COC(=O)C1=C2C3(O)CC4CC5C3CCC(C)N5C24C2CCCC(OC)C2C1OC(=O)c1ccccc1 (centres undefined)
inactive: [1] -2.1% | [2] -27.1% | [3] 17.9% | [4] 8.9% | [5] 0.7% | [6] 24.1%

CSc1nc(SC)c2cnn(CC3CO3)c2n1 (centres undefined)
inactive: [1] 44.2% | [2] -15.2% | [3] 60.8% | [4] 11.1% | [5] -20.1% | [6] 39.5%

N#C/C(=C\c1ccccc1)c1ccc(F)cc1
inactive: [1] 39.4% | [2] 42.1% | [3] 25.7% | [4] 18.4% | [5] 32.5% | [6] 25.8%

O=C(O)CCCl
inactive: [1] -8.95% and -10.8% | [2] 7.65% and -16.2% | [3] 25.1% and -18.3% | [4] -27.1% and -34.2% | [5] -6.1% and -0.9% | [6] 29.3%

CN(C)CC(C(=O)/C=C/c1ccccc1)C(C)(C)C (centres undefined)
inactive: [1] -10.4% | [2] -21.9% | [3] -16.2% | [4] 11.6% | [5] -11% | [6] -38.3%

CCOc1ccc(N=Cc2ccc3cc(C)ccc3n2)cc1
inactive: [1] -9.95% | [2] -9.65% | [3] -2.4% | [4] 12.2% | [5] -1.8% | [6] -19.9%

O=CNC1c2ccccc2CCc2ccccc21
inactive: [1] -1.15% | [2] -12.9% | [3] -11.4% | [4] -2.45% | [5] -22.6% | [6] -5.85%

O/C(=C/c1ncnc2ccccc12)c1cccc(Cl)c1
inactive: [1] 12.5% | [2] 4.4% | [3] 22.8% | [4] -11.4% | [5] 14.7% | [6] 15%

O=C(Cc1ccccc1)C(c1ccccc1)C(c1ccccc1)c1ccccc1 (centres undefined)
inactive: [1] -12.8% | [2] -11.8% | [3] 5.25% | [4] 13.6% | [5] -2.25% | [6] -1.25%

O=C(Cc1csc2ccccc12)NCC1CC1
inactive: [1] -17.4% | [2] -19.1% | [3] -0.45% | [4] 2.45% | [5] 11% | [6] -3.55%

CCOC(=O)c1ccc(N=C2S/C(=C\C(=S)Nc3ccccc3)N(c3ccccc3)C2=Nc2ccc(C(=O)OCC)cc2)cc1
inactive: [1] 14.3% | [2] 4.85% | [3] 12.4% | [4] 13.6% | [5] 19.2% | [6] 12.4%

O=P(O)(O)c1ccc(-c2ccc(I)cc2)cc1
inactive: [1] 11.7% | [2] -15.5% | [3] 7.45% | [4] 22.2% | [5] -8.8% | [6] 13.2%

CC(=O)Nc1ccc(S(=O)(=O)N/N=C(/C)c2ccccc2)cc1
inactive: [1] -8.8% | [2] -31.8% | [3] 1.05% | [4] 1.55% | [5] -23.4% | [6] -23.6%

CC(=O)c1ccc(O)c(/C=C2\CCOC2=O)c1
inactive: [1] 8.2% | [2] 8.4% | [3] -9% | [4] -3.45% | [5] 9.55% | [6] 7.7%

Cc1c2c(c(O)c3sccc13)C(C)(C)OC2=O
inactive: [1] -3.75% | [2] -1.8% | [3] -9.6% | [4] -59% | [5] -26.4% | [6] -3.1%

CCOC(=O)c1nnsc1N/N=C\c1ccc([N+](=O)[O-])cc1
inactive: [1] -5.05% | [2] -15% | [3] -25.7% | [4] 12.3% | [5] -19.5% | [6] 14.3%

N#Cc1[nH]c(=O)n(-c2ccccc2)c1N
inactive: [1] -40.2% | [2] -57.8% | [3] -60.2% | [4] -22.4% | [5] -17.2% | [6] -37%

CCOc1cccc(C=N)c1O
inactive: [1] 35.8% | [2] -0.55% | [3] 51.9% | [4] 36.4% | [5] -1.75% | [6] 46.5%

Oc1cc2c(cc1C(Nc1ncccn1)c1ccc3c(c1)OCO3)OCO2 (centres undefined)
inactive: [1] -0.4% | [2] 6.8% | [3] 12.8% | [4] -16.3% | [5] 19.4% | [6] 15.3%

CCCC1([N+]2(C)CCCC2)CS(=O)C1CC (centres undefined)
inactive: [1] -3.8% | [2] 8.45% | [3] -3% | [4] -4.8% | [5] 5.8% | [6] -13.3%

NC(=O)NCCCC(N)C(=O)O (centres undefined)
inactive: [1] 7.7% and -23.9% | [2] -16.2% and -16.6% | [3] -5.85% and -13.1% | [4] -2.4% and 2.9% | [5] 9.45% and -39.5% | [6] -10.4% and -14.9%

CCC[C@@H]1C(=O)N=C(N)N1C(=O)OCc1ccccc1
inactive: [1] 18.6% | [2] 8.4% | [3] 7.75% | [4] 1.8% | [5] -5.8% | [6] 2.5%

O=C1COC(c2ccccc2O)=NN1Cc1ccccc1
inactive: [1] -14.6% | [2] -0.3% | [3] -5.3% | [4] -4.75% | [5] -8.6% | [6] -1.1%

Cc1cccc(NC(=O)OC/C=C/c2ccccc2)c1
active: [2] 70.5%
inactive: [1] 10.3% | [3] 53.5% | [4] 0.65% | [5] 31.4% | [6] 4.95%

CC1C(=O)C(c2cccs2)(C2CCCCC2)CC[N+]1(C)C (centres undefined)
inactive: [1] 0% | [2] 4.5% | [3] -6.05% | [4] -19.1% | [5] 1.25% | [6] 17.4%

CC(=O)N(C)c1ccc(NC(=O)C2CCCCC2C(=O)O)cc1 (centres undefined)
inactive: [1] 6.95% | [2] 8.6% | [3] 6.2% | [4] 3.65% | [5] 22.2% | [6] -14.2%

CC(=O)c1ccc2c(c1)sc1ccccc12
inactive: [1] 66.9% | [2] -25.3% | [3] -6.4% | [4] -2.25% | [5] 28.5% | [6] 55.9%

O=C1c2ccc3c4ccccc4n(-c4ccccc4)c3c2C(=O)N1c1ccc(Cl)cc1
inactive: [1] -11.8% | [2] -2.95% | [3] -26.2% | [4] 24.9% | [5] -18.4% | [6] -7.05%

Cc1nnsc1C(=O)NCc1c(F)cccc1Cl
inactive: [1] 6.65% | [2] 15.6% | [3] 11% | [4] 25.4% | [5] 37.3% | [6] 28.8%

N=c1ccccn1C(=O)C1=Cc2cc(Cl)cc(Cl)c2OC1
inactive: [1] -15.6% | [2] 0.75% | [3] -1.85% | [4] -25.8% | [5] 7.65% | [6] -2.25%

Cc1cc(N(CCC#N)CCC#N)ccc1/C=C1/CN(N2C(=O)/C(=C/c3ccc(N(CCC#N)CCC#N)cc3C)N=C2c2ccccc2)C(c2ccccc2)=N1
inactive: [1] -2.7% | [2] -25.4% | [3] -22.6% | [4] 5.6% | [5] -28.8% | [6] -11.1%

O=C1/C(=C/c2ccc(Cl)cc2)CCC1CN1CCOCC1 (centres undefined)
active: [1] 89.8% | [2] 92.2% | [3] 89.2% | [4] 92.3% | [5] 91.1% | [6] 92%
